Test results reported in the supplement of paper PMC6555819.

Columns and labels:
Experiment in all cases: PBM binding z-score (relative to random genomic background probes); higher = stronger binding; sequences stand for … in GC…GCGATTGACAGCGTAGAATGAAGG
[1] = test system: PPARg:RXRa DBDmut IVT, anti-RXR (DBD mutation: RXRa K156A/R161A, NR concentration 270 nM, RXRa partner concentration 90 nM)
Procedure, shortened: (§1)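 Scanned fluorescence from custom Agilent 4×180K protein-binding microarrays was regression-normalized. Binding z-scores use random background probes as reference. Ligand-free nuclear receptor dimers were incubated on the arrays for 1 h and detected with antibodies against each partner (one per run).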

[2] = test system: PPARg:RXRa IVT, anti-PPARg (NR concentration 270 nM, RXRa partner concentration 90 nM)
Procedure, shortened: as §1

[3] = test system: PPARg DBDmut:RXRa IVT, anti-PPARg (DBD mutation: PPARg1 K132A/R137A, NR concentration 270 nM, RXRa partner concentration 90 nM)
Procedure, shortened: as §1

[4] = test system: PPARg DBDmut IVT, anti-PPARg (DBD mutation: PPARg1 K132A/R137A, NR concentration 270 nM)
Procedure, shortened: as §1

[5] = test system: PPARg homodimer (NR concentration 180 nM)
Procedure, shortened: as §1

[6] = test system: PXR:RXRa (NR concentration 270 nM, RXRa partner concentration 90 nM)
Procedure, shortened: as §1

[7] = test system: PXR homodimer (NR concentration 270 nM)
Procedure, shortened: as §1

[8] = test system: RARa:RXR (NR concentration 270 nM, RXRa partner concentration 90 nM)
Procedure, shortened: as §1

[9] = test system: RARa homodimer (NR concentration 270 nM)
Procedure, shortened: as §1

[10] = test system: RARb:RXRa (NR concentration 270 nM, RXRa partner concentration 90 nM)
Procedure, shortened: as §1

Row | Sequence | PBM binding z-score [1] | PBM binding z-score [2] | PBM binding z-score [3] | PBM binding z-score [4] | PBM binding z-score [5] | PBM binding z-score [6] | PBM binding z-score [7] | PBM binding z-score [8] | PBM binding z-score [9] | PBM binding z-score [10]
1 | AAATGTAGGTTACATCCGGGTCATTCAGGCTATG | 8.29 | 8.08 | 3.52 | 2.02 | 2.68 | 3.79 | 2.33 | 3.75 | 1.1 | 2.28
2 | AGACCAAGGTGATCGTGAGGTCGTTGATACTAAC | 0.783 | 0.9 | -0.832 | -0.109 | 0.38 | 2.79 | 0.858 | 1.72 | -0.21 | 1.32
3 | TCATATAGGTAAAGGGGAAAGTCGAACGATATGA | 4.16 | 2.85 | 1.41 | 1.19 | 0.621 | 0.551 | 0.506 | 0.562 | 0.996 | 0.83
4 | CCAGCCAGGTGAGAAGGTAACTCAGCCTCGATTA | 0.886 | 0.642 | -1.31 | -0.676 | -0.199 | -0.486 | -0.622 | -0.386 | -0.592 | 0.364
5 | TAGCCTAGGTCATGCCGGCCAGTATAGTGTCGGC | 1.13 | 2.47 | -0.929 | -0.11 | 0.237 | 0.798 | -0.486 | 1.77 | -0.917 | 3.48
6 | TCATATACGTAAACAGGTGAAAGTCCGTAAGTTA | 2.72 | 1.26 | 1.21 | 1.05 | 1.24 | 1.19 | 0.801 | 1.68 | 1.67 | 0.855
7 | ATTATTAGTTGACTTAGGGCAACCGATACGACGC | 0.113 | 0.899 | 2.01 | 2.21 | 2.16 | 1.14 | 1.53 | 0.95 | 2.43 | 1.12
8 | ACTTTTAGTTGACTTAGGGCAACCGATACGACGC | 0.679 | 0.936 | 1.38 | 1.82 | 0.639 | 0.436 | 0.106 | 0.954 | 0.984 | 1.23
9 | ACTATTACTTGACTTAGGGCAACCGATACGACGC | 0.692 | 0.81 | 1.57 | 1.96 | 1.24 | 0.284 | 0.533 | 0.623 | 1.42 | 0.876
10 | CAAACTAGGTCAAGAGGTGAAAGTCCGCTTCCCG | 8.11 | 8.63 | 5.95 | 5.05 | 5.72 | 2.72 | 0.369 | 4.83 | 1.4 | 4.54
11 | TCTTCTAGATCAAAGGTTAAGAAAGCCGAAGCCT | 2.42 | 3.52 | 0.463 | 0.915 | 1.09 | 1.63 | -0.258 | 2.74 | 0.0747 | 1.98
12 | CGAACGAGGGCATGAGTTGATATCAAATGCCGAT | 3.23 | 2.11 | 0.21 | -0.287 | 0.26 | 0.636 | -0.013 | 0.352 | -0.464 | 2.01
